# According to PubChem BioAssay (NCATS):
# “And” between values parts separate entries of the source, which are not always exact repeats. Equal values may be shown once. Unmarked numbers belong to inactive results. Inconclusive results are not listed. Where a call stands in place of a potency, no number is given. The source made the active and inactive calls. Unless noted, calls come from the whole dose curve; as a rule, active = well fitted curve in the direction sought with a large enough effect; inconclusive = small, poorly fitted or top-dose-only effect, or another doubt; inactive = no such curve, though single readings can be large; an effect the other way counts as inactive or inconclusive.
# What was measured:
# NIH3T3 = assay: qHTS assay to identify novel small-molecules to repurpose for Merkel cell carcinoma treatment (AID 1296009); settings: MCC and control cell lines, CellTiter-Glo viability, 72 h; series mostly up to 44.8 µM; note: nearly all actives have a fitted effect of over 60% in size
# Outline: (§1)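 qHTS format: cells treated with library compounds in DMSO across 8 (NPC) or 11 (MIPE) concentrations. Readout after 72 hr at 37 degree celsius was CellTiter-Glo luminescence.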
# UISO = assay: as above; settings: MCC and control cell lines, CellTiter-Glo viability, 72 h; series mostly up to 46 µM
# Outline: as §1
# WaGa = assay: as above; settings: MCC and control cell lines, CellTiter-Glo viability, 72 h; series mostly up to 46 µM
# Outline: as §1
# C33A = assay: Primary qHTS to identify gynecologic anti-cancer compounds using libraries of approved drugs and bioactive compounds (AID 1345084); settings: Gynecologic cancer cell panel viability, ATPlite luminescence, 48 h; series mostly up to 57.5 µM; note: nearly all actives have a fitted effect of over 55% in size
# Outline: (§2)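 Cell viability after 48 h drug treatment, ATPlite luminescence readout; five doses.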
# CAOV3 = assay: as above; settings: Gynecologic cancer cell panel viability, ATPlite luminescence, 48 h; series mostly up to 57.5 µM
# Outline: as §2
# CASKI = assay: as above; settings: Gynecologic cancer cell panel viability, ATPlite luminescence, 48 h; series mostly up to 57.5 µM
# Outline: as §2
# JEG-3 = assay: as above; settings: Gynecologic cancer cell panel viability, ATPlite luminescence, 48 h; series mostly up to 57.5 µM
# Outline: as §2
# Tov-21-G = assay: as above; settings: Gynecologic cancer cell panel viability, ATPlite luminescence, 48 h; series mostly up to 57.5 µM
# Outline: as §2
# Tov112D = assay: as above; settings: Gynecologic cancer cell panel viability, ATPlite luminescence, 48 h; series mostly up to 57.5 µM
# Outline: as §2
# [1] = Drug repurposing screens with cells derived from glioblastoma tumor samples (AID 1345199); settings: GBM patient neurospheres viability, ATP luminescence, 48 h; note: nearly all actives have a fitted effect of over 40% in size; note: potency is the fitted concentration of half-maximal effect
# Outline: (§3)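 Four patient lines of CD133+ GBM neurospheres were screened at several concentrations; hits were retested in those lines plus three slower-growing GBM lines, using 48-hour treatment and ATP-based viability.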
# astro = assay: as above; settings: viability, ATP luminescence, 48 h; series mostly up to 45.9 µM
# Outline: as §3
# Es-2 = assay: Primary qHTS to identify gynecologic anti-cancer compounds using libraries of approved drugs and bioactive compounds (AID 1345084); settings: Gynecologic cancer cell panel viability, ATPlite luminescence, 48 h; series mostly up to 57.5 µM; note: nearly all actives have a fitted effect of over 55% in size
# Outline: as §2
# HeLa = assay: as above; settings: Gynecologic cancer cell panel viability, ATPlite luminescence, 48 h; series mostly up to 57.5 µM
# Outline: as §2
# Hek293T = assay: as above; settings: Gynecologic cancer cell panel viability, ATPlite luminescence, 48 h, control line for the selectivity index; series mostly up to 57.5 µM
# Outline: as §2
# OV90 = assay: as above; settings: Gynecologic cancer cell panel viability, ATPlite luminescence, 48 h; series mostly up to 57.5 µM
# Outline: as §2
# PA-1 = assay: as above; settings: Gynecologic cancer cell panel viability, ATPlite luminescence, 48 h; series mostly up to 57.5 µM
# Outline: as §2
# SKOV3 = assay: as above; settings: Gynecologic cancer cell panel viability, ATPlite luminescence, 48 h; series mostly up to 57.5 µM
# Outline: as §2
# [2] = target: Nuclear receptor subfamily 1 group I member 2 (Rattus norvegicus) (UniProt Q9R1A7); assay: qHTS assay for small molecule activators of the rat pregnane X receptor (rPXR) signaling pathway (AID 651751; call rule not given here); settings: rPXR reporter cells, luciferase (One-Glo), 24 h
# [3] = qHTS assay for small molecule activators of the human pregnane X receptor (PXR) signaling pathway (AID 720659; call rule not given here)
# [4] = at 45.9 µM (top of the series), tumour line B
# [5] = at 45.9 µM (top of the series), tumour line D
# [6] = at 46 µM (top of the series), tumour line A
# [7] = at 46.1 µM (top of the series), tumour line C
# Chain of Nuclear receptor subfamily 1 group I member 2 (Rattus norvegicus) (Q9R1A7 whole entry, looked up): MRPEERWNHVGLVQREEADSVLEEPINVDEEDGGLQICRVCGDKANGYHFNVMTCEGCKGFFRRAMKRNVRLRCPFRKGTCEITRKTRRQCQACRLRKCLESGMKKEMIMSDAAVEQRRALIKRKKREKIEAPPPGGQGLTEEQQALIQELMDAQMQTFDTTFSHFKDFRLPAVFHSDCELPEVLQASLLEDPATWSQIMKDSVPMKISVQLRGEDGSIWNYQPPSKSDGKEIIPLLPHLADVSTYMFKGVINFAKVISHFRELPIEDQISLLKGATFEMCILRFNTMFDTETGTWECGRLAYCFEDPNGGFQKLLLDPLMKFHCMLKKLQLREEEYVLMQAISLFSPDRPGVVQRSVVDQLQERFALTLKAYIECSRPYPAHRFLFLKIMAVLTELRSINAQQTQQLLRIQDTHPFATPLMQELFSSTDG
smiles,measurement,setting,value
Cc1cc(C(C)(C)C)cc(C)c1CC1=NCCN1,outcome,NIH3T3,inactive
same,Potency,UISO,inactive
same,Potency,WaGa,inactive
same,Potency,C33A,inactive
same,Potency,CAOV3,inactive
same,Potency,CASKI,inactive
same,Potency,JEG-3,inactive
same,Potency,Tov-21-G,inactive
same,Potency,Tov112D,inactive
same,"activity, negative = cell killing","[1]; at 20 µM (top of the series), tumour line C",-2.93%
same,"activity, negative = cell killing","[1]; at 21.2 µM (top of the series), tumour line B",-9.52%
same,"activity, negative = cell killing","[1]; at 21.2 µM (top of the series), tumour line D",-25.7%
same,Potency,astro,inactive
CC(C)(Oc1ccc(C2CC2(Cl)Cl)cc1)C(=O)O (centres undefined),outcome,NIH3T3,inactive
same,Potency,UISO,inactive
same,Potency,WaGa,inactive
same,Potency,C33A,inactive
same,Potency,CASKI,inactive
same,Potency,Es-2,inactive
same,Potency,HeLa,inactive
same,Potency,Hek293T,inactive
same,Potency,JEG-3,inactive
same,Potency,OV90,inactive
same,Potency,PA-1,inactive
same,Potency,SKOV3,inactive
same,Potency,Tov-21-G,inactive
same,Potency,Tov112D,inactive
same,"activity, negative = cell killing",[1]; [4],-9.51%
same,"activity, negative = cell killing",[1]; [5],-16.1%
same,"activity, negative = cell killing",[1]; [6],-29.3%
same,"activity, negative = cell killing",[1]; [7],6.66%
same,max response,[2],27.5%
same,outcome,[3],inactive
COc1ccc2[nH]cc(CCNC(C)=O)c2c1,outcome,NIH3T3,inactive
same,Potency,UISO,inactive
same,Potency,WaGa,inactive
same,Potency,C33A,inactive
same,Potency,CASKI,inactive
same,Potency,Es-2,inactive
same,Potency,HeLa,inactive
same,Potency,Hek293T,inactive
same,Potency,JEG-3,inactive
same,Potency,OV90,inactive
same,Potency,PA-1,inactive
same,Potency,SKOV3,inactive
same,Potency,Tov-21-G,inactive
same,Potency,Tov112D,inactive
same,"activity, negative = cell killing",[1]; [4],-3.86%
same,"activity, negative = cell killing",[1]; [5],3.96%
same,"activity, negative = cell killing",[1]; [6],-18.9%
same,"activity, negative = cell killing",[1]; [7],-11.3%
same,max response,[2],3.19% and 0.0273% and 3.25%
same,outcome,[3],inactive
CCOC(=O)C(C)(C)Oc1ccc(Cl)cc1,outcome,NIH3T3,inactive
same,Potency,UISO,inactive
same,Potency,WaGa,inactive
same,Potency,C33A,inactive
same,Potency,CAOV3,inactive
same,Potency,CASKI,inactive
same,Potency,Es-2,inactive
same,Potency,HeLa,inactive
same,Potency,Hek293T,inactive
same,Potency,JEG-3,inactive
same,Potency,OV90,inactive
same,Potency,PA-1,inactive
same,Potency,SKOV3,inactive
same,Potency,Tov-21-G,inactive
same,Potency,Tov112D,inactive
same,"activity, negative = cell killing",[1]; [4],-9.66%
same,"activity, negative = cell killing",[1]; [5],-5.13%
same,"activity, negative = cell killing",[1]; [7],5.62%
same,max response,[2],2.24%
same,outcome,[3],inactive
O=C(c1ccc(F)cc1)C1CCN(CCn2c(=O)[nH]c3ccccc3c2=O)CC1,outcome,NIH3T3,inactive
same,Potency,UISO,inactive
same,Potency,WaGa,inactive
same,Potency,C33A,inactive
same,Potency,CAOV3,inactive
same,Potency,CASKI,inactive
same,Potency,Es-2,inactive
same,Potency,HeLa,inactive
same,Potency,Hek293T,inactive
same,Potency,JEG-3,inactive
same,Potency,OV90,inactive
same,Potency,PA-1,inactive
same,Potency,SKOV3,inactive
same,Potency,Tov-21-G,inactive
same,Potency,Tov112D,inactive
same,"activity, negative = cell killing",[1]; [5],-39.8%
same,"activity, negative = cell killing",[1]; [7],7.2%
same,Potency,[1]; tumour line A,3.98 µM (active)
NC12CC3CC(CC(C3)C1)C2,outcome,NIH3T3,inactive
same,Potency,UISO,inactive
same,Potency,WaGa,inactive
same,Potency,C33A,inactive
same,Potency,CASKI,inactive
same,Potency,Es-2,inactive
same,Potency,HeLa,inactive
same,Potency,Hek293T,inactive
same,Potency,JEG-3,inactive
same,Potency,OV90,inactive
same,Potency,PA-1,inactive
same,Potency,SKOV3,inactive
same,Potency,Tov-21-G,inactive
same,Potency,Tov112D,inactive
same,"activity, negative = cell killing",[1]; [4],-22.3%
same,"activity, negative = cell killing",[1]; [6],14.4%
same,"activity, negative = cell killing",[1]; [7],2.2%
Cn1ccc2cc3c(cc21)CCN3C(=O)Nc1cccnc1,outcome,NIH3T3,inactive
same,Potency,UISO,inactive
same,Potency,WaGa,inactive
same,Potency,C33A,inactive
same,Potency,CAOV3,inactive
same,Potency,CASKI,inactive
same,Potency,Es-2,inactive
same,Potency,HeLa,inactive
same,Potency,Hek293T,inactive
same,Potency,JEG-3,inactive
same,Potency,OV90,inactive
same,Potency,PA-1,inactive
same,Potency,SKOV3,inactive
same,Potency,Tov-21-G,inactive
same,Potency,Tov112D,inactive
CC(C)Cc1ccc(C(C)C(=O)O)cc1 (centres undefined),outcome,NIH3T3,inactive [at 17.4 µM]
same,Potency,UISO,inactive
same,Potency,WaGa,inactive
same,Potency,C33A,inactive
same,Potency,CASKI,inactive
same,Potency,Es-2,inactive
same,Potency,HeLa,inactive
same,Potency,Hek293T,inactive
same,Potency,JEG-3,inactive
same,Potency,OV90,inactive
same,Potency,PA-1,inactive
same,Potency,Tov-21-G,inactive
same,Potency,Tov112D,inactive
same,"activity, negative = cell killing",[1]; [4],-11.8%
same,"activity, negative = cell killing",[1]; [5],-6.13%
same,"activity, negative = cell killing",[1]; [6],-21.1%
same,"activity, negative = cell killing",[1]; [7],-7.76%
same,outcome,[3],inactive
CC[N+](CC)(CC)CCOc1cccc(OCC[N+](CC)(CC)CC)c1OCC[N+](CC)(CC)CC,outcome,NIH3T3,inactive
same,Potency,UISO,inactive
same,Potency,WaGa,inactive
same,Potency,C33A,inactive
same,Potency,CAOV3,inactive
same,Potency,CASKI,inactive
same,Potency,Es-2,inactive
same,Potency,HeLa,inactive
same,Potency,Hek293T,inactive
same,Potency,JEG-3,inactive
same,Potency,OV90,inactive
same,Potency,PA-1,inactive
same,Potency,SKOV3,inactive
same,Potency,Tov-21-G,inactive
same,Potency,Tov112D,inactive
same,"activity, negative = cell killing",[1]; [4],-15.6%
same,"activity, negative = cell killing",[1]; [5],-21.5%
same,"activity, negative = cell killing",[1]; [6],-28%
same,"activity, negative = cell killing",[1]; [7],-0.854%
Cc1cc(C(C)(C)C)c(O)c(C)c1CC1=NCCN1,outcome,NIH3T3,inactive
same,Potency,UISO,inactive
same,Potency,WaGa,inactive
same,Potency,C33A,inactive
same,Potency,CAOV3,inactive
same,Potency,CASKI,inactive
same,Potency,Es-2,inactive
same,Potency,HeLa,inactive
same,Potency,Hek293T,inactive
same,Potency,JEG-3,inactive
same,Potency,OV90,inactive
same,Potency,PA-1,inactive
same,Potency,SKOV3,inactive
same,Potency,Tov-21-G,inactive
same,Potency,Tov112D,inactive
same,"activity, negative = cell killing",[1]; [4],-18.7%
same,"activity, negative = cell killing",[1]; [5],-26.9%
same,"activity, negative = cell killing",[1]; [7],5.76%
CCN1CCCC1CNC(=O)c1cc(S(=O)(=O)CC)c(N)cc1OC (centres undefined),outcome,NIH3T3,inactive
same,Potency,UISO,inactive
same,Potency,WaGa,inactive
same,Potency,C33A,inactive
same,Potency,CAOV3,inactive
same,Potency,CASKI,inactive
same,Potency,Es-2,inactive
same,Potency,HeLa,inactive
same,Potency,Hek293T,inactive
same,Potency,JEG-3,inactive
same,Potency,OV90,inactive
same,Potency,PA-1,inactive
same,Potency,Tov-21-G,inactive
same,Potency,Tov112D,inactive
same,"activity, negative = cell killing",[1]; [4],6.58%
same,"activity, negative = cell killing",[1]; [5],-2.77%
same,"activity, negative = cell killing",[1]; [7],-4.87%
COc1ccccc1OCC(O)CN1CCN(CC(=O)Nc2c(C)cccc2C)CC1 (centres undefined),outcome,NIH3T3,inactive
same,Potency,UISO,inactive
same,Potency,WaGa,inactive
same,Potency,C33A,inactive
same,Potency,CAOV3,inactive
same,Potency,CASKI,inactive
same,Potency,Es-2,inactive
same,Potency,HeLa,inactive
same,Potency,Hek293T,inactive
same,Potency,JEG-3,inactive
same,Potency,OV90,inactive
same,Potency,PA-1,inactive
same,Potency,SKOV3,inactive
same,Potency,Tov-21-G,inactive
same,Potency,Tov112D,inactive
same,"activity, negative = cell killing",[1]; [4],-2.09%
same,"activity, negative = cell killing",[1]; [5],-4.68%
same,"activity, negative = cell killing",[1]; [7],-16.2%
same,Potency,astro,inactive
